73 molecules from PubChem BioAssay AID488890 (Southern Research Specialized Biocontainment Screening …, 2010) can be followed below.

The whole screen tested about 320,000 compounds, of which about 1,300 (0.41%) were called active. About 3% were inconclusive and are not listed. No rule for the calls is given here. The list is a sample of the results. Entries with a potency or affinity are not part of this list.

A short description of the assay: growth inhibition of non-replicating M. tuberculosis (AID 488890).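 Also: plate controls were DMSO cells for no effect and high antibiotic wells for full effect.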 The conditions noted are these: Mycobacterium tuberculosis non-replicating, at 25 µM, stronger effect = higher value.
Consider `COc1ccc(OC)c(C(=O)NC2CCSc3ccccc32)c1` (stereo not drawn), for which the inhibition – broadly, the drop in the measured response relative to a control, in per cent – was 3.7%.

Take `O=C(Nc1cccc(NC(=O)C2CC3CCCC(C2)C3=O)n1)C1CC2CCCC(C1)C2=O` (stereo not drawn): the inhibition is 28.2%.

Consider `Cc1cc(Cl)ccc1N=c1ssnc1Cl`, for which the inhibition worked out at 19.9%.

In the case of `Cc1ccc(N=c2ssnc2Cl)cc1`, the inhibition was 77.3%.

Take `Cn1nc(C(=O)NCc2cccs2)c2ccccc2c1=O`: the inhibition worked out at 40.9%.

Consider `COC(=O)c1sc2ncn(-n3c(C)ccc3C)c(=O)c2c1C`, for which the inhibition was found to be 5.25%.

Consider `Cc1c(C(=O)O)sc2ncn(C)c(=O)c12`, for which the inhibition was -3.22%.

As for `Cc1cc(C)n2nc(S(=O)(=O)NC(C)(C)C)nc2n1`, the inhibition is -0.21%.

As to `COc1cccc(NS(=O)(=O)c2nc3nc(C)cc(C)n3n2)c1`, the inhibition was -24.1%.

Regarding `COc1ccc(OCC(=O)N(C)CC2COc3ccccc3O2)cc1` (stereo not drawn), the inhibition was 27.1%.

Take `COCc1nnc(NC(=O)c2cccc(NC(=O)C(C)C)c2)s1`: the inhibition was -15.2%.

With `Cc1ccc(C(=O)N/C(=C\c2cccc([N+](=O)[O-])c2)C(=O)NC(Cc2ccccc2)C(=O)O)cc1` (stereo not drawn), the inhibition is 4.43%.

For `Cc1ccc(N/C(N)=N/c2nc(C)cc(C)n2)cc1`, the inhibition stood at 7.73%.

Regarding `CC(=O)Nc1ccc(N/C(N)=N/c2nc(C)cc(C)n2)cc1`, the inhibition is -1.18%.

`CC(C)(C)NC(=O)C(=O)NNC(=O)c1ccccc1`: the inhibition amounted to 10.8%.

Take `CC(C)(C)c1ccc(C(=O)NNC(=O)c2ccc(Cl)cc2)cc1`: the inhibition is -14.5%.

For `O=C(CCC(=O)c1ccc(Br)cc1)Nc1cccnc1`, the inhibition was found to be 40.4%.

Turning to `CCN(CC(=O)NC(C)C)C(=O)[C@@H](NC(=O)c1ccco1)C(C)C`, the inhibition was -7.65%.

Regarding `CCCCC(O)(CCCC)C(=O)NNc1ccccc1`, the inhibition was determined as 36.2%.

For `CCCC(O)(CCC)C(=O)NNc1ccccc1`, the inhibition was found to be 23.3%.

Take `Cc1ccc(-c2nnc(SCC(=O)NCC3CCCO3)n2C)cc1` (stereo not drawn): the inhibition is -16.4%.

For the molecule `CC(C)(C)C(=O)Nc1nnc(-c2ccncc2)o1`, the inhibition came to 1.94%.

Take `Cc1ccccc1C(=O)Nc1nnc(-c2ccncc2)o1`: the inhibition worked out at 30.5%.

`O=C(Nc1nnc(-c2ccc(Cl)cc2)o1)Nc1ccccc1Cl`: the inhibition is -7.45%.

As to `O=C(Nc1nnc(-c2ccc(Cl)cc2)o1)Nc1ccccc1F`, the inhibition was found to be 11.3%.

Turning to `Cc1ccnc2nc(C(=O)Nc3nnc(-c4ccc(Cl)cc4)o3)nn12`, the inhibition was 2.05%.

Turning to `NC(=O)c1oc2ccccc2c1NC(=O)c1nc2ccccc2s1`, the inhibition came to 5.47%.

As to `O=C(Nc1nnc(-c2ccc(Cl)cc2)o1)c1ccc(N2C(=O)CCC2=O)cc1`, the inhibition was -7.34%.

Regarding `O=C(Nc1nnc(-c2ccc(Cl)cc2)o1)NC1CCCCC1`, the inhibition was -11.6%.

For `COCCN(C(=O)CSc1nc2ccccc2o1)c1c(N)n(Cc2ccccc2)c(=O)[nH]c1=O`, the inhibition came to 10.9%.

For `Cc1ccc(NC(=O)CCCCCCCCCCC2COCCO2)c(C)c1` (stereo not drawn), the inhibition is -9.85%.

In the case of `CN(C(=O)COC(=O)c1ccc(Br)c(S(=O)(=O)N2CCOCC2)c1)C1CCCCC1`, the inhibition turned out to be 11.1%.

For the molecule `Cc1cc(-c2nnco2)c(C)n1-c1ccccc1`, the inhibition was found to be 11.1%.

On to `O=C1NC2(CCCCCC2)C(=O)N1Cc1ccc([N+](=O)[O-])cc1`, for which the inhibition was -2%.

On to `O=C1C(=O)N(CCN2CCOCC2)C(c2ccccc2F)/C1=C(\O)c1ccc(S(=O)(=O)N2CCOCC2)cc1` (stereo not drawn), for which the inhibition turned out to be 2.92%.

Turning to `O=C(COc1ccccc1)N/N=C/c1sc(=O)n(Cc2cccc(C(=O)O)c2)c1Cl`, the inhibition is -0.36%.

As for `CC[C@H](C)C(C(=O)N1CCN(C(=O)OC(C)(C)C)CC1)n1cc(C(CC(C)C)NC(=O)OC(C)(C)C)nn1` (stereo partly drawn), the inhibition was 10.5%.

For `CCOC(=O)c1ccc(CNC(=O)Cn2nnc(-c3cccc(C)c3)n2)o1`, the inhibition came out at 4.91%.

For the molecule `Cc1ccccc1NC(=O)COC(=O)CCSc1ccccc1`, the inhibition was 61.5%.

As to `CCOc1ccc(C(=O)n2cc(C(=O)OC)c3ccccc32)cc1`, the inhibition came out at 24.8%.

For the molecule `O=C1CCc2cc(S(=O)(=O)NCc3ccc(F)cc3)cc3c2N1CCC3`, the inhibition is 22.8%.

As for `COc1ccc(CNC(=O)CSc2ncn[nH]2)cc1OC`, the inhibition was -3.59%.

As for `COC(=O)c1ccc(NC(=O)CN2CCN(S(=O)(=O)c3cc(Cl)ccc3OC)CC2)cc1`, the inhibition came to 54.1%.

In the case of `CN1CCc2c(sc(NC(=O)c3ccco3)c2C(N)=O)C1`, the inhibition was 0.26%.

For the molecule `COC(=O)c1sc(NC(=O)c2ccco2)c(C#N)c1C`, the inhibition came to 16.9%.

Take `CN1CCc2c(sc(NC(=O)c3ccc(C(=O)c4ccccc4)cc3)c2C(N)=O)C1`: the inhibition is -13.4%.

With `COC(=O)c1c(NC(=O)Cc2ccccc2)sc2c1CCN(C(C)C)C2`, the inhibition is -13.3%.

As to `COC(=O)c1sc(NC(=O)c2c(OC)cccc2OC)c(C#N)c1C`, the inhibition was -6.6%.

In the case of `COC(=O)c1c(NC(=O)c2ccco2)sc2c1CCN(C(C)C)C2`, the inhibition was 2.92%.

For the molecule `COc1ccc(/C(C)=N/OCC(=O)N=Nc2c(O)[nH]c3ccccc23)cc1`, the inhibition is -24.1%.

As for `CCC(C)NC(=O)/C=C/c1cccs1` (stereo not drawn), the inhibition came out at 59.1%.

`COc1ccc(CNC(=O)N2CCN(c3ccccc3OC)CC2)cc1`: the inhibition came to 1.13%.

As to `O=C(CCc1nc2ccccc2c(=O)[nH]1)Nc1nnc(SCc2ccc(F)cc2)s1`, the inhibition is -4.81%.

Regarding `O=C(Cc1ccccc1)c1ccccc1C(=O)N1CCCCC1`, the inhibition came to 9.16%.

As to `O=C(Nc1ccc(Cl)cc1)Nc1nnc(-c2ccncc2)s1`, the inhibition amounted to 16.2%.

Consider `O=C(Nc1ccc(Cl)c(Cl)c1)Nc1nnc(-c2ccncc2)s1`, for which the inhibition amounted to 68.9%.

For the molecule `CC1CCCC(NC(=O)COC(=O)c2ccc(Cl)nc2)C1C` (stereo not drawn), the inhibition is -6.83%.

`C=CCn1c(C)csc1=Nc1ccccc1C`: the inhibition was determined as 10.7%.

In the case of `CCc1ccccc1NC(=O)c1noc(C(C)C)c1[N+](=O)[O-]`, the inhibition is -10.1%.

Take `Cc1nn(Cc2ccccc2Cl)c(C)c1NC(=O)c1noc(C(C)C)c1[N+](=O)[O-]`: the inhibition was -8.32%.

Take `O=C1CN(S(=O)(=O)c2ccccc2)CCN1`: the inhibition stood at 3.07%.

Turning to `O=C(CC(c1ccccc1)c1ccccc1O)NCc1ccccc1Cl` (stereo not drawn), the inhibition was determined as 23.8%.

For the molecule `O=C1CSC(=S)N1c1cccnc1`, the inhibition is 11.9%.

`O=C1CSC(=Nc2ccc(Cl)cc2)N1Cc1cccnc1`: the inhibition was determined as 1.07%.

Take `O=C(O)c1ccc(N2C(=O)CSC2=S)cc1`: the inhibition turned out to be 74.2%.

Consider `O=C(O)c1ccc(N=C2SCC(=O)N2Cc2ccccc2)cc1`, for which the inhibition turned out to be 7%.

For `N#Cc1ccc(OCC(O)CN2CCN(CC(O)COc3ccc(C#N)cc3)CC2)cc1` (stereo not drawn), the inhibition was -21.4%.

For `Cc1ccc(-c2nnc(-c3cccnc3)o2)cc1`, the inhibition amounted to 37.8%.

For the molecule `Brc1ccc(-c2nnc(-c3cccnc3)o2)cc1`, the inhibition came to 68.4%.

Regarding `CN(C)S(=O)(=O)c1cccc(-c2nnc(SCc3cc(Cl)cc4c3OCOC4)n2N)c1`, the inhibition worked out at 23.1%.

For the molecule `Cc1onc(-c2ccccc2Cl)c1C(=O)Nc1ccccc1O`, the inhibition amounted to 8.07%.

Turning to `CN1CC(=O)N/C1=N\C(=O)Nc1ccc(O)cc1`, the inhibition is -12.3%.

Turning to `CN1CC(=O)NC1=NC(=O)c1cc(F)c(F)cc1Cl`, the inhibition is -0.31%.
